KDM5B inhibitor = inhibitors of human KDM5B histone demethylase; Q9UGL1; KDM5B demethylase, FDH-coupled NADH fluorescence (FDH is formaldehyde dehydrogenase); Potency, µM (doses to about 57.7 µM), usual class: inhibitors; 2.6% of 220,000 active; AID 1347165; also: potency is read from the fitted curve at half-maximal effect; 0% is about no effect; nearly all actives have a fitted effect of over 70% in size
Target sequence (Q9UGL1 whole entry, looked up): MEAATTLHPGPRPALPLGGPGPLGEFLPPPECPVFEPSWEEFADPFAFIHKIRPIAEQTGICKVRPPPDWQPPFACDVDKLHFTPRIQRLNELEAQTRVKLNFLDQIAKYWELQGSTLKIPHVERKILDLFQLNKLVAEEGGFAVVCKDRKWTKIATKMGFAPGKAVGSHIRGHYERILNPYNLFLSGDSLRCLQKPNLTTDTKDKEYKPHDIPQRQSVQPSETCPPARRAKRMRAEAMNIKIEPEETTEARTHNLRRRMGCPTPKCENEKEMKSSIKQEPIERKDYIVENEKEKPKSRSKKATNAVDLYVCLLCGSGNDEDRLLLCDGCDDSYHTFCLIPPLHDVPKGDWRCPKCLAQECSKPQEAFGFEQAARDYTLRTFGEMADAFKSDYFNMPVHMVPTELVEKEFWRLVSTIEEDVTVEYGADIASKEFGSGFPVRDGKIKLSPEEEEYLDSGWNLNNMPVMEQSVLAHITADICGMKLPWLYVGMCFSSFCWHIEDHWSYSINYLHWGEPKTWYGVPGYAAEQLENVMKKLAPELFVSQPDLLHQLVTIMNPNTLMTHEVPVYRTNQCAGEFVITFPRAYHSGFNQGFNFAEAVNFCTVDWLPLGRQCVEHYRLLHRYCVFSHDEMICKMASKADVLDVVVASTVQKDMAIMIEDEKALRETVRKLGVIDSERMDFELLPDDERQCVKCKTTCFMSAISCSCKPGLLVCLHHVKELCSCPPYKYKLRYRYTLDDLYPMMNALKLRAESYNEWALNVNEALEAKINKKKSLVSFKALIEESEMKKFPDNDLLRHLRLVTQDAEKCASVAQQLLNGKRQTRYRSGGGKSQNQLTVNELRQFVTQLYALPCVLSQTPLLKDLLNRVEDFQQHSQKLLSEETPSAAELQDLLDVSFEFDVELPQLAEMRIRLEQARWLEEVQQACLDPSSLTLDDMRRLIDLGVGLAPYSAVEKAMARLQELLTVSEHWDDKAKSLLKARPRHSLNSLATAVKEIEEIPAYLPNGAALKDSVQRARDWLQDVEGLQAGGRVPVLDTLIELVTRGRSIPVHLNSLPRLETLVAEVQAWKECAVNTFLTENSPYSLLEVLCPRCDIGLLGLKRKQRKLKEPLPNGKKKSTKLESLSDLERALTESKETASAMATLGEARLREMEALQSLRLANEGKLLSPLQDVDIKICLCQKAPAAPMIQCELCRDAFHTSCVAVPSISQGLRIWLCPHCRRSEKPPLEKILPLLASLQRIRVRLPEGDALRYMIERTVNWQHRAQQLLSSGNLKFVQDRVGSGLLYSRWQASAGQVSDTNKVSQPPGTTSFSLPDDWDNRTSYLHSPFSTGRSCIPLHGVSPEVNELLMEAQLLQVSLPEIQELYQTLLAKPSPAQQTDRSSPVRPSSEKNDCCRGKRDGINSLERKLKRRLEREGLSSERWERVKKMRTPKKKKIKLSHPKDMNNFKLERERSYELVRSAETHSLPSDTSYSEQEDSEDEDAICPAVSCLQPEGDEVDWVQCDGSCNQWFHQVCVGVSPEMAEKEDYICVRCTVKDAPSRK
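Compound dilutions met 200 nM (final) KDM5BΔAP for 10 min at room temperature before substrate addition. The substrate mix held 12.5 µM H3K4me3 with cofactors 25 µM α-ketoglutarate and 50 µM Fe²⁺. NADH signal gain over 30 min defined activity.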
IP6K1 inhibitor = inhibitors of human IP6K1. Q92551. IP6K1 kinase, ADP-Glo luminescence, 2 h; active compounds read low. activity change, % (series mostly up to about 58 µM). 0.81% of 140,000 active; in the data active = activity change below about -25%; also: % is scaled to controls: 0 for no effect and ±100 for the full control effect
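ADP-Glo luminescence measures ADP made by human IP6K1 during a 2 h RT reaction with ATP/IP6 (mix at 1.3 mM/130 uM); top library doses 57.5 and 19.1 uM final.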
IP6K1 inh cnf = confirmation of human IP6K1 inhibitors; AID 1645852; Potency, µM (highest dose often 49 µM), for the others: top-dose activity change, negative = inhibition, most hits filed as inhibitors; 13% of 1,200 active; recombinant IP6K1 kinase, ADP-Glo luminescence, 2 h; shares compounds with IP6K1 inhibitor; also: potency is read from the fitted curve at half-maximal effect; % is scaled to controls: 0 for no effect and ±100 for the full control effect; nearly all actives have a fitted effect of over 65% in size
* marks the source's active call; other numbers are inactive results. Hits are enriched below; roughly 2.8% of the tested compounds scored in any of these assays. Unless noted, calls follow the shape of the dose curve; as a rule, active = well fitted inhibition curve with a large enough effect; inconclusive = small, poorly fitted or top-dose-only effect; inactive = no such curve, though single readings can be large or run the other way.

How did COc1cc(-c2nc(-c3c(C)noc3C)cc3cc(CN(C)C)oc23)ccn1 do in these assays?
KDM5B inhibitor: 35µM*; IP6K1 inhibitor: -33*; IP6K1 inh cnf: inconclusive

Results for Cn1ccc(C(=O)Nc2ccc3c(c2)OCCO3)n1 ?
KDM5B inhibitor: inactive

Results for CN1CCOc2c(C(=O)NCc3cccnc3)cc(-c3ccccc3F)cc21 ?
KDM5B inhibitor: 25µM*; IP6K1 inhibitor: -29*; IP6K1 inh cnf: -17%

Results for CCn1c(CO)nnc1C1CC(NC(=O)Cc2c[nH]c3ccccc23)C1 (configuration not stated) ?
KDM5B inhibitor: inactive; IP6K1 inhibitor: 8

What do the screens show for `CN1CCOc2c(C(=O)NCc3cccnc3)cc(-c3ccc(O)c(F)c3)cc21`?
KDM5B inhibitor: inconclusive; IP6K1 inhibitor: -16

Results for COc1ncccc1-c1cnc2n[nH]c(-c3ccc(F)cc3C)c2n1 ?
KDM5B inhibitor: inconclusive; IP6K1 inhibitor: 31

How did COc1ccc(-c2cc(-c3ccc(OC)nc3)cn3cncc23)cc1 do in these assays?
KDM5B inhibitor: inactive; IP6K1 inhibitor: -13

What do the screens show for `CCOc1ccc(C(=O)NCCc2sc(-c3ccc(C)cc3)nc2C)cc1`?
KDM5B inhibitor: inconclusive; IP6K1 inhibitor: 0

Results for c1ccc(Cc2nc(-c3ccc4c(c3)OCCCO4)cs2)cc1 ?
KDM5B inhibitor: inactive

Results for O=C(NCCc1ccc(Cl)cc1)c1cn2cc(-c3ccc(F)cc3)sc2n1 ?
IP6K1 inhibitor: 5

Results for COc1cc2nc(Nc3ccc(C)c(C)c3)nc(N)c2cc1OC ?
KDM5B inhibitor: inconclusive; IP6K1 inhibitor: 3

Results for CCn1nccc1C(=O)N1CCC(N2C(=O)[C@H]3CN(Cc4ccccc4)C[C@H]3C2=O)CC1 ?
IP6K1 inhibitor: 22

Results for COc1cc(NC(=O)Cn2c(=O)nc(-c3ccccc3F)c3cc(Cl)ccc32)cc(OC)c1 ?
KDM5B inhibitor: inactive; IP6K1 inhibitor: -28*; IP6K1 inh cnf: inconclusive

How did Cc1ccc(C(=O)N[C@@H]2C=C(C(=O)N[C@@H](CCS(C)(=O)=O)C(N)=O)C[C@@H](O)[C@@H]2O)cc1 do in these assays?
KDM5B inhibitor: inactive; IP6K1 inhibitor: -6

How did C#C[C@]1(OC(C)=O)CC[C@H]2[C@@H]3CCC4=C/C(=N/O)CC[C@@H]4[C@H]3CC[C@@]21CC do in these assays?
IP6K1 inhibitor: -59*; IP6K1 inh cnf: inconclusive

What do the screens show for `Cn1ccc2c(C(=O)N[C@@H]3CCOC[C@H]3Oc3ccccn3)cccc21`?
KDM5B inhibitor: inactive; IP6K1 inhibitor: 12

How did Cc1cn2nc(C(=O)NC3CCCC3)cc2c(N2CCCC2)n1 do in these assays?
KDM5B inhibitor: inactive; IP6K1 inhibitor: -16

What do the screens show for `CSc1ccc(-c2cccc(C(=O)NCC(=O)NCc3cccs3)c2)cc1`?
IP6K1 inhibitor: 2

What do the screens show for `COc1ccc(C2=NS(=O)(=O)N(C)C(C(=O)NCc3ccccc3)=C2)cc1OC`?
KDM5B inhibitor: inactive; IP6K1 inhibitor: -26*; IP6K1 inh cnf: -12%

Results for COc1ccc(NC(=O)C2=CC(c3ccco3)=NS(=O)(=O)N2C)cc1 ?
KDM5B inhibitor: inactive; IP6K1 inhibitor: -30*; IP6K1 inh cnf: -20%

How did Cc1nn(-c2ccccc2)c2c1C(C(C)C)N(C1CCN(C(=O)c3ccccc3F)C1)C2=O (configuration not stated) do in these assays?
IP6K1 inhibitor: 4

How did COc1ccccc1C(=O)Nc1ccc(S(=O)(=O)Nc2nc(C)cc(C)n2)cc1 do in these assays?
KDM5B inhibitor: inconclusive; IP6K1 inhibitor: -29*; IP6K1 inh cnf: inconclusive

Results for CC(C)(C)OC(=O)N1CCC(c2c(C(=O)NCc3ccccc3)cnn2-c2ccc(F)cc2)CC1 ?
KDM5B inhibitor: inactive; IP6K1 inhibitor: -11

What do the screens show for `CN(C)/C=C\C(=O)c1ccc(F)cc1`?
KDM5B inhibitor: inactive

Results for COc1ccc(CNC(=O)C(=O)NCC(c2ccco2)S(=O)(=O)c2ccc(Cl)cc2)cc1 (configuration not stated) ?
KDM5B inhibitor: inactive; IP6K1 inhibitor: -29*; IP6K1 inh cnf: 20%

How did COc1ccc(-c2nc3c(c(=O)[nH]2)CCN(C(=O)c2cc(Cl)ccc2OC)C3)cc1 do in these assays?
KDM5B inhibitor: inconclusive; IP6K1 inhibitor: 20

What do the screens show for `CC(C)(C)C(=O)N1CCN(Cc2ccccc2-c2cccnc2)CC1`?
IP6K1 inhibitor: 12

What do the screens show for `Cc1cccc(-c2cccc(CN3CCC(NC(=O)C(C)(C)C)CC3)c2)c1`?
IP6K1 inhibitor: 2

How did COc1ccc2c(c1)CCN=C2C[C@H]1CN(C(=O)C2CC2)CC[C@H]1CC(=O)O do in these assays?
KDM5B inhibitor: inconclusive; IP6K1 inhibitor: -7

Results for N#C/C(=C\c1c2ccccc2cc2ccccc12)C(=O)NCCc1ccccc1 ?
KDM5B inhibitor: inactive

From PubChem BioAssay
